Source: PubChem BioAssay (EPA / NIEHS)
Where “and” joins values, the source holds several entries; their conditions need not be identical. Equal entries are not always repeated. Where a structure was tested more than once in an assay, its records may differ in their call. Calls of active or inactive are those of the source. How the source made its calls: active means hit-call score of the fitted dose curve at least 0.9, where 1 is the maximum; inconclusive means response in the unintended direction; inactive means score below 0.9.

Tested on: Thyroperoxidase (TPO), gene 54314
Experiment: CCTE_Simmons_AUR_rTPO: CCTE's Amplex UltraRed Assay for Thyroperoxidase (TPO) Inhibition, Simmons Lab (AID 2283662);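 on AC50: potency for loss of signal meaning inhibition of peroxidase activity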
Experimental: CCTE_Simmons_AUR_rTPO is a biochemical, single-readout assay that uses microsomes from rat thyroid gland in a tissue-based cell-free assay. Measurements were taken 0.5 hour after chemical dosing in a 384-well plate.CCTE_Simmons_AUR_rTPO is the assay component measured from the CCTE_Simmons_AUR_rTPO assay. It is designed to make measurements of thyroperoxidase (TPO) activity as detected with fluorescence intensity signals using the Amplex UltraRed technology as a form of enzyme activity reporter.Data from the assay component CCTE_Simmons_AUR_rTPO was analyzed at the endpoint, CCTE_Simmons_AUR_rTPO, in the positive analysis fitting direction relative to DMSO as the negative control and baseline of activity. Using a type of enzyme reporter, the Amplex UltraRed assay, loss-of-signal activity can be used to understand decreased peroxidase activity in the presence of excess […]. To generalize the intended target to other relatable targets, this assay endpoint is annotated to the oxidoreductase intended target family, where the subfamily is peroxidase.
As described previously (Paul et al., 2014), the AUR substrate was repurposed to detect peroxidase (ie, TPO) activity in the presence of excess H2O2 for the AUR-TPO assay. The reaction profile for the 384-well format AUR-TPO assay is scaled to an 80 ul assay volume containing 25 uM AUR, 300 uM H2O2, and 5 ug microsomal protein in 200 mM phosphate buffer. The assay concentration of thyroid microsomal protein was approximately […]. First, rat microsomes containing TPO and diluent 200mM potassium phosphate buffer were added to opaque, black 384-well plates (Greiner, BioExpress; Kaysville, Utah) using an automated liquid handler (BioTek MicroFlo; Winooski, Vermont) with a plastic 5 ul tubing cassette. Similarly, AUR was added next by automated liquid handling. Test compounds were administered using a HDRT as described earlier to achieve a 0.5% final DMSO concentration. Finally, H2O2 (300 uM, final concentration) was then added by the BioTek MicroFlo to initiate the reaction. Microplates were incubated at 37C in the dark for 30min. Plates were then shaken on a fluorescence plate reader (FLUOStar Optima, BMG LabTech; GmbH, Germany), and endpoint fluorescence (top read) was measured using 10 flashes per well at 544/590nm excitation/emission. Three biological replicates of technical singles were run for every chemical concentration tested. A titrated range of MMI served as a positive control for TPO inhibition on each plate of the AUR-TPO screening campaign. Test chemicals were administered as a titrated series of 8 concentrations from 5 nM up to 87.5 uM [final] for 30 minutes prior to single endpoint detection. Dimethylsulfoxide [DMSO] was used as the vehicle control. Methimazole [MMI] was used as the positive control and was administered as a titrated series of 8 concentrations from 1 nM up to 271 uM [final].

With `CCC(C)(C)C1CCC(=O)CC1` as the compound, how does the AC50 read?
The AC50 was 39.3 µM (active).

`O=C1OC2(c3ccc(O)cc3Oc3cc(O)ccc32)c2ccccc21` was tested. Which AC50 did it give?
The AC50 was 10.2 µM (active).

With `O=C(O)C1=NN(c2ccc(S(=O)(=O)O)cc2)C(=O)C1` as the compound, how does the AC50 read?
The AC50 was 36.4 µM (active).

Which AC50 does the source give for `C[C@]12CC[C@@H]3c4ccc(O)cc4CC[C@H]3[C@@H]1CC[C@@H]2O` here?
The AC50 was 4.86 µM (active).

`O=C(c1ccc(OCCN2CCCCC2)cc1)c1c(-c2ccc(O)cc2)sc2cc(O)ccc12` was tested. Which outcome did it give?
The outcome was “inactive”.

`CCCCCCCCOC(=O)c1ccc(O)cc1` was tested. Which AC50 did it give?
The AC50 was 52.8 µM (active).

Which AC50 does the source give for `CN1CCc2cccc3c2[C@H]1Cc1ccc(O)c(O)c1-3` here?
Its AC50 is 0.522 µM (active).

`[O-]/[N+](=N\O)c1ccccc1` was tested. Which outcome did it give?
Its outcome is “inactive”.

Which AC50 does the source give for `CC(=O)OC/C=C(C)/C=C/C=C(C)/C=C/C1=C(C)CCCC1(C)C` here?
Its AC50 is 50.9 µM (active).

Which outcome does the source give for `O=c1cc[nH]cc1` here?
Its outcome is “inactive”.

How did the AC50 turn out when `CCCCCCCCCCCCOCCOS(=O)(=O)O` was run?
Its AC50 is 50.8 µM (active).

`CCc1cccc(O)c1` was tested. Which AC50 did it give?
Its AC50 is 16.6 µM (active).

For `CCCCC/C=C\C=C\C(=O)OCC`, which AC50 is on record?
The AC50 was 38.6 µM (active).

Which AC50 does the source give for `COc1ccccc1O` here?
The AC50 was 21.7 µM (active).

With `c1ccc2scnc2c1` as the compound, how does the AC50 read?
Its AC50 is 56 µM (active) and 16.7 µM (active).

For `CCCCCCOc1ccc(O)cc1`, which AC50 is on record?
The AC50 was 8.69 µM (active).

`O=C(O)CS` was tested. Which outcome did it give?
Its outcome is “inactive”.

Which AC50 does the source give for `NC(N)=S` here?
Its AC50 is 19.1 µM (active) and 12.3 µM (active).

With `C#C[C@]1(O)CC[C@H]2[C@@H]3CCc4cc(O)ccc4[C@H]3CC[C@@]21C` as the compound, how does the AC50 read?
The AC50 was 9.38 µM (active).

With `CC(=O)Nc1cc(S(=O)(=O)O)cc2cc(S(=O)(=O)O)c(N=Nc3ccccc3)c(O)c12` as the compound, how does the AC50 read?
The AC50 was 40.8 µM (active).

How did the AC50 turn out when `CCCCCCCCCCCCS` was run?
Its AC50 is 7.49 µM (active).

`CC/C(=C(\c1ccccc1)c1ccc(OCCN(C)C)cc1)c1ccccc1` was tested. Which outcome did it give?
The outcome was “inactive”.

And the AC50?
Its AC50 is 24.2 µM (active).

How did the AC50 turn out when `O=c1cc(-c2ccc(O)cc2)oc2cc(O)cc(O)c12` was run?
Its AC50 is 4.81 µM (active).

For `Cc1cccc(O)c1`, which AC50 is on record?
The AC50 was 19.6 µM (active).

For `CN(C)C(=O)Nc1ccccc1`, which AC50 is on record?
The AC50 was 43.8 µM (active).

How did the outcome turn out when `O=Cc1ccccc1O` was run?
The outcome was “inactive”.

With `CCCc1ccc(N)cc1` as the compound, how does the AC50 read?
Its AC50 is 0.0301 µM (active).

How did the outcome turn out when `CC1=CCC(=C(C)C)CC1` was run?
The outcome was “inactive”.

With `CC(C)(C)c1cccc(O)c1` as the compound, how does the AC50 read?
The AC50 was 18.9 µM (active).

Which outcome does the source give for `CCCc1ccc(O)cc1` here?
Its outcome is “inactive”.
